HT1080 IDH1KD tx = toxicity to HT-1080 IDH1 knockdown cells (counter line); HT-1080 IDH1 knockdown viability, ATP luminescence, 48 h; Potency, µM (top dose mostly 46.1 µM), most hits filed as cytotoxic; actives 2% (n = 360,000); AID 686971
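After a 2 h attachment period, IDH1KD HT-1080 cells took pin-transferred compound for 48 h at 37 °C; ATP-based luminescence after 10 min room-temperature reagent incubation reported viability.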
MCF10A rereplic = DNA re-replication induction in MCF 10a cells; MCF 10A DNA re-replication, Hoechst nuclear intensity, 48 h; Potency, µM (doses to about 46.1 µM), most hits filed as activators; actives 2.9% (n = 350,000); further: nearly all actives have a fitted effect of over 50% in size
SW480 rereplic = DNA re-replication induction in SW480 cells | Potency, µM (highest dose often 46.1 µM), actives largely listed as activators | actives 1.8% (n = 340,000) | SW480 DNA re-replication, Hoechst DNA content imaging, 48 h | AID 624297; further: nearly all actives have a fitted effect of over 55% in size
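SW480 cells exposed to compounds for 48 hr at 37 C, 5% CO2, then Hoechst-stained 40 min. Nuclear DNA content imaged by fluorescence scanning (405 nm excitation, 500-530 nm emission); re-replication scored as increased high-intensity nuclei.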
HT1080-NT tox = kills 2HG-producing HT-1080-NT fibrosarcoma cells | HT-1080-NT fibrosarcoma viability, CellTiter-Glo ATP luminescence, 48 h | Potency, µM (series often up to 46.1 µM), usual class: cytotoxic | actives 1.6% (n = 360,000);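 further: NT is the 2HG producing partner of a matched IDH1 knockdown line; nearly all actives have a fitted effect of over 55% in size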
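Viability by CellTiter-Glo luminescence after 48 h compound exposure at 37C of HT-1080-NT cells (750/well, RPMI, 5% FBS). % activity scaled between DMSO wells and medium-only wells, then curve-fitted and categorized by curve class.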
KB-V1 cytotox = kills drug-selected multidrug resistant KB-V1 cells; KB-V1 MDR cells viability, CellTiter-Glo, 72 h; Potency, µM (series often up to 46.1 µM), hits mostly cytotoxic; actives 3.4% (n = 400,000); AID 1347076; further: nearly all actives have a fitted effect of over 60% in size
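KB-V1, DMEM (no phenol red) + 10% FBS; cpd pin-transferred, titration series; 72 h, 37 degrees C; CellTiter-Glo, luminescence. Data normalized, curve-fit.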
KB-3-1 tox = KB-3-1 parental cell cytotoxicity. KB-3-1 viability, CellTiter-Glo ATP luminescence, 72 h. Potency, µM (titrated, usually from 46.1 µM), usual class: cytotoxic. actives 1.4% (n = 400,000). AID 1347075; further: nearly all actives have a fitted effect of over 60% in size
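KB-3-1 cells, DMEM (no phenol red) + 10% FBS; compound by pin transfer, 72 h, 37 °C. Readout: CellTiter-Glo luminescence after 10 min. Data normalized, curve-fitted.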
Numbers stand for hits; . = inactive; ? = inconclusive; / = no result shown; [ ] = dose if it differs, or a comment. Compounds with a hit are over-represented: about 7.9% of the library has one in this group of screens. The call rests on the fitted dose curve; in most records, active means well fitted curve in the direction sought with a large enough effect; inconclusive means small, poorly fitted or top-dose-only effect, or another doubt; inactive means no such curve, though single readings can be large; an effect the other way counts as inactive or inconclusive.

SMILES	HT1080 IDH1KD tx	MCF10A rereplic	SW480 rereplic	HT1080-NT tox	KB-V1 cytotox	KB-3-1 tox
CCOC(=O)C1CCN(C(c2cccc(F)c2)c2c(O)cc(C)n(Cc3ccco3)c2=O)CC1 (centres undefined)	/	/	/	/	.	.
CCOc1ccc(C(=O)Nc2cccc(-c3nc4cc(Cl)cc(Cl)c4o3)c2)cc1	/	/	/	/	.	.
CCOC(=O)C(=O)NCC(c1cccs1)S(=O)(=O)c1ccc(F)cc1 (centres undefined)	.	.	.	.	.	.
O=C(O)c1ccc(N/N=C/c2ccc(-c3cc(Cl)ccc3Cl)o2)cc1	16µM	2.1µM	12µM	?	?	.
O=C(c1cccs1)N(CC1CCCO1)c1nc(-c2ccccc2)cs1 (centres undefined)	.	.	.	.	.	.
COc1ccc(-c2nc(C)c(CCNC(=O)c3cccs3)s2)cc1	/	/	/	/	8.2µM	.
COc1ccc(OCC(O)CNC2CCCC2)cc1 (centres undefined)	.	.	.	.	.	.
O=S(=O)(c1ccc(Br)cc1)c1cnc2ccccc2n1	?	?	18µM	?	.	.
Cc1ccccc1OCC(=O)N(Cc1cccs1)C1CCS(=O)(=O)C1 (centres undefined)	.	.[0.0737 µM]	.	.	.	.
COc1cccc(N2CCN(C(=O)c3cn(Cc4ccccc4)nc3-c3cccnc3)CC2)c1	3.3µM	5.2µM	4.1µM	5.8µM	?	1.8µM
COC(=O)c1sc2nc(C)cc(C)c2c1N	.	.	.	.	.	.
CC1(C(=O)NS(=O)(=O)c2ccccc2C(F)(F)F)CCN1C(=O)CC1CCCC1 (centres undefined)	.	/	/	.	.	.
NC(=O)C1(N2CCCCC2)CCN(c2nc(-c3ccc(Br)cc3)cs2)CC1	.	?	.	.	23µM	.
COc1cc2c3c(c1OC)-c1cc4c(cc1CC3(C#N)N(C(=O)c1ccccc1)CC2)OCO4 (centres undefined)	.	.	.	.	3.26µM	.
CCOc1ccc(C(=O)N2CCC(C(=O)c3ccc4c(c3)OCCO4)CC2)cc1	.	.	.	.	4.1µM	.
COc1cc(C=C(C#N)C(=O)c2ccccc2)cc(OC)c1OC	.	/	/	.	.	.
C=C1CC2C3CC[C@@]4(OCOC45COCO5)[C@@]3(C)C(O)CC2[C@@]2(C)CCC(=O)C=C12 (some centres undefined)	?	5.2µM	?	.	?	.
CCn1ncc(C2=NOC(C(=O)Nc3cccc(C(C)=O)c3)C2)c1C (centres undefined)	.	.	.	.	18µM	?
Cc1ccc2oc(C(=O)Nc3sc4c(c3C(=O)NCc3ccccc3)CCCC4)cc(=O)c2c1	/	/	/	/	.	?
Cc1cc(C)nc(NS(=O)(=O)c2ccc(NC(=O)c3cccc(N4C(=O)CCC4=O)c3)cc2)n1	.	.	/	23µM	.	.
CCCCCCCCCC[n+]1cccc2c3ccccc3ccc21	2.3µM	.	.	4.1µM	.	1.2µM
COc1cc(C(=O)NNC(=S)NC(=O)c2ccc(F)cc2)cc(OC)c1OC	?	23µM	?	.	?	.
Cc1cc(F)ccc1C(O)c1ncc(-c2ccc(Cl)cc2)[nH]1 (centres undefined)	.	/	/	.	.	.
COc1ccc(-c2c(C)[nH]n3c(=O)c(Cc4ccccc4)c(C)nc23)cc1	?	.	?	.	16µM	?
CCOC(=O)c1cc(C)n(CCc2ccccc2)c1C	.	.	.[9.22 µM]	.	.	.
SMILES	HT1080 IDH1KD tx	MCF10A rereplic	SW480 rereplic	HT1080-NT tox	KB-V1 cytotox	KB-3-1 tox
OCc1ccccn1	/	.	.	/	/	/
CCCCc1nc2n[nH]c(N)c2c2c1CCCC2	.	?	.	.	0.52µM	4.1µM
COc1cccc(OCCSc2nc3ccccc3n2CC(=O)N2CCCCC2)c1	/	/	/	/	.	.
Clc1ccc(-c2nc3cnccn3c2NC2CCCC2)cc1	.	21µM	23µM	.	6.5µM	?
COc1ccccc1N1CCN(CCCCOc2cccc3ccccc23)CC1	16µM	?	.	?	.	.
COc1ccc(CN2C(=O)c3cccc4cccc(c34)C2c2nc3ccccc3[nH]2)cc1 (centres undefined)	.	/	/	.	?	.
COc1ccc(NC(=O)Cn2c(=O)n(-c3cccc(C)c3)c(=O)c3c2c2cc(C)ccc2n3C)cc1OC	/	/	/	/	.	.
Cc1cc(=O)n(Cc2c(F)cccc2Cl)c2c1c(C)nn2C	/	/	/	/	.	.
CCCOc1cccc(C2C(C(=O)c3ccc(C)o3)=C(O)C(=O)N2c2nc(C)c(C(C)=O)s2)c1 (centres undefined)	.	23.1µM	?	.	?	.
O=C(Cc1cccc(C(F)(F)F)c1)NCc1cccc(Cl)c1	.	?	?	.	.	.
COc1cc(/C=N/NC(=O)CCn2c3ccccc3c3ccccc32)cc(OC)c1OC	.	.	.	.	4.6µM	.
C[C@H]1CN([C@@H](C)CO)C(=O)Cc2cc(NC(=O)CCC(F)(F)F)ccc2O[C@H]1CN(C)C(=O)Nc1ccc(F)cc1	.	.	.	.	.	.
Cc1ccc(OCC(=O)Nc2ccc(OCc3cc(=O)n4ccsc4n3)cc2)cc1C	/	/	/	/	.	.
CCOc1ccc(NC(=O)CSc2nnc3c(C)cc4ccccc4n23)cc1	/	/	/	/	.	.
Cc1ccc(NNC(=O)c2ccno2)cc1C	?	.	.	?	.	16.4µM
Fc1cccc2sc(Nc3nnc(-c4ccco4)o3)nc12	.	7.31µM	?	.	9.2µM	?
CN1CCN(S(=O)(=O)c2ccc(Cc3ccc(S(=O)(=O)N4CCN(C)CC4)cc3)cc2)CC1	.	20.6µM	.	.	.	.
Cc1ccc(NC(=O)c2cc3c(s2)CCCC3)cc1S(=O)(=O)Nc1ccccc1Cl	?	.	?	.	?	?
Cc1cc(=O)oc2cc(O)cc(OCc3ccccc3)c12	.	21µM	?	.	15µM	?
C/C(=N/NC(=O)c1cc(O)c(O)c(O)c1)c1ccc([N+](=O)[O-])cc1	.	.	.	.	.	.
Cc1ccccc1Nc1nc(-c2ccccc2)c(C(=O)Nc2cccnc2)s1	.	23µM	?	.	.	.
Cc1cccc(OCc2nnc(SCC(=O)c3cccs3)n2C)c1C	.	.	.	.	16µM	.
COC(=O)[C@H](C)NC(=O)Nc1ccc(OC)cc1OC	.	.	.	.	.	.

High-throughput results from PubChem.
